The campaign covered roughly 69,000 compounds. About 8,600 (12%) showed an effect of 50% or more. This excerpt belongs to a sample that is enriched for strong results.
Test system: Plasmodium berghei
Test: Screen against P. berghei liver stage (PbLuc), transformed with Luciferase, at 10uM
Type: functional, HepG2
Conditions: tested at 10 uM

Row | Compound | INHIBITION
1 | O=C(Cc1ccsc1)N1C[C@@H]2CN(Cc3ccoc3)CCO[C@@H]2C1 | 16.5%
2 | COC(=O)c1ccc(-c2noc(CN(CCO)Cc3cccs3)n2)cc1 | 51%
3 | CCCn1nc(C(=O)N(C)Cc2cnn(C)c2)ccc1=O | 48.7%
4 | OCCN(Cc1ccccc1)Cc1ccsc1 | 3.96%
5 | CCCNC(=O)NC(C)c1ccccn1 (stereo not given) | 21.2%
6 | Cc1cc(C)nc(N2C[C@H]3OC(=O)N(CCc4cccc(Cl)c4)[C@H]3C2)n1 | -17.8%
7 | CCn1c(=O)n(CCC(=O)N(C)Cc2ccc(C)o2)c2ccccc21 | 15.4%
8 | c1ccc(O[C@@H]2CC[C@H]3[C@H]2OCCN3Cc2ccsc2)nc1 | 20.9%
9 | O=S(=O)(CCN1CCN(c2ccccc2O)CC1)c1ccc(Cl)cc1 | -36.3%
10 | COc1ccc(N2CCN(C(=O)C(C)n3cc(Br)cn3)CC2)cc1 (stereo not given) | 30%
11 | COc1ccc(CNC(C)c2ccc(Cl)c(Cl)c2)c(OC)c1OC (stereo not given) | 70.5%
12 | CN(C(=O)CN1CCOC(Cn2cccn2)C1)c1nccs1 (stereo not given) | 52.1%
13 | Cc1nc(CN(Cc2ccccc2F)C2CCC2)no1 | -16.6%
14 | O=C(NCc1ccccc1CN1CCC(O)CC1)Nc1ccncc1 | -8.19%
15 | CC(C)C(C)(O)CNc1cccc(F)c1C#N (stereo not given) | -23.8%
16 | c1cnnc(NCC2CN(CC3CCOCC3)CCO2)c1 (stereo not given) | -35.7%
17 | Cc1noc(C2CCCN(C(=O)CCCNc3ncccn3)C2)n1 (stereo not given) | 8.535%
18 | CCc1nnc2n1CCN(C(C(=O)NC1CC1)c1ccc(F)cc1)C2 (stereo not given) | 2.61%
19 | C1CC(c2noc(C3CC3)n2)CN(Cc2noc(C3CC3)n2)C1 (stereo not given) | 17.8%
20 | Cc1ccc(-n2nc(C)cc2N)nn1 | -24.2%
21 | CCN(Cc1ccoc1)C(=O)NC1CCN(CC2CCCC2)CC1 | 48.5%
22 | COCc1cccc(C(=O)N2CCCC2)c1 | 1.98%
23 | CC(=O)N1CCCc2ccc(S(=O)(=O)N3CCCCC3C)cc21 (stereo not given) | 54.4%
24 | O=C(C1CCCO1)N1CCCn2c(nnc2Cn2ccnc2)C1 (stereo not given) | -12.4%
25 | CC1CCCN(CCNC(=O)c2ccn(-c3cccc(F)c3)n2)C1 (stereo not given) | 51.1%
26 | Cc1noc(C)c1CN1Cc2cn(C)nc2C(COCC2CC2)C1 (stereo not given) | 48.6%
27 | CN1CC(=O)N(c2cnn(C)c2)CC12CCN(C(=O)c1ccsc1)C2 (stereo not given) | 51.7%

Row | Compound | INHIBITION
28 | CNC(=O)c1cn2cc(-c3ccccc3Cl)n(CC3CC3)c(=O)c2n1 | 33.3%
29 | Cn1ccc(C(=O)N2CCC3(CC2)CC(Nc2cnccn2)CO3)n1 (stereo not given) | -4.26%
30 | CC(NC(=O)NCCC(=O)OC(C)(C)C)c1nncn1C (stereo not given) | 25.4%
31 | O=C(CCc1cc2n(n1)CCCN(C(=O)[C@H]1CCCO1)C2)NC1CC1 | 33.4%
32 | Cn1ccnc1C(NCc1ccccc1)c1ccc(F)cc1 (stereo not given) | 32.9%
33 | CN1CCC(Cc2noc(-c3cccc(Oc4ncccn4)c3)n2)CC1 | -0.529%
34 | Cc1nn(C)c(C)c1S(=O)(=O)N1CC[C@@H]2O[C@@H](C)C[C@H]2C1 | 7.5%
35 | Cc1ccc(C2(O)CCN(C(=O)CCn3ccc(=O)[nH]c3=O)CC2)nc1 | 82%
36 | COc1ccc(CC2(CO)CCN(c3cc(C#N)ccn3)CC2)cc1 | 1.74%
37 | COc1cc(-c2cnnc(NCC3CC3)n2)cc(OC)c1OC | 31.7%
38 | Cc1csc(N2CCCN(C3Cc4ccccc4C3)CC2)n1 | 73.9%
39 | COCCC(=O)N1CCCC1c1nc(O)cc(-c2ccccn2)n1 (stereo not given) | 35.2%
40 | Cc1ccc(NC(=O)NCCc2ccncc2C)c(N(C)C)n1 | -0.554%
41 | c1cnc(NCc2nnn3c2CN(Cc2ccco2)CCC3)nc1 | -11.6%
42 | COCCc1noc(CN2CCOC(CN(C)C)C2)n1 (stereo not given) | 15.3%
43 | CS(=O)(=O)c1cc(S(N)(=O)=O)ccc1NCC1CCCO1 (stereo not given) | 30%
44 | CC(C)CCN(C)C(=O)c1nc(S(C)(=O)=O)n2ccccc12 | 46.5%
45 | Cc1nc(C(C)NC(=O)c2cn(Cc3ccc(Cl)cc3)nn2)n[nH]1 (stereo not given) | 39.9%
46 | CNC(=O)NC(=O)CCN1CCOC(c2ccc(Br)cc2)C1 (stereo not given) | -65.1%
47 | CCC[C@H]1CN(CCS(C)(=O)=O)C[C@@H]1NC(=O)c1ccn(C)n1 | 61.2%
48 | CCOc1ccc(Cl)c(C(=O)N2CCCC(N3CCCC3)C2)n1 (stereo not given) | 23.3%
49 | CN(C)CCOCc1cncc2c1CCN(Cc1ccccn1)C2 | -8.51%
50 | O=C1OCCN1Cc1nc(C2(c3ccc(F)cc3)CCOC2)no1 (stereo not given) | -73.4%
51 | O=C1c2ncccc2C(CCO)N1Cc1ccccc1 (stereo not given) | 2.55%
52 | COCCN1CC(c2cc(O)nc(NC(C)C)n2)CC1=O (stereo not given) | -17.7%
53 | CCc1ccc(CN2CCc3ncnc(N4CCOCC4)c3CC2)o1 | 12.7%
54 | Cc1nc(C(C)C)sc1C(=O)N1CCC(C(N)=O)CC1 | -49.2%

Row | Compound | INHIBITION
55 | Cc1ccccc1C(C(=O)N(C)CCc1cn[nH]c1)N(C)C (stereo not given) | 54.4%
56 | CCCN1C[C@H](NC(=O)c2cc(C)no2)[C@@H](c2ccc(OC)cc2)C1 | 35.2%
57 | CCOc1ccnc(N2CCN(C(=O)c3ccc(OC)cc3)CC2)n1 | 31.9%
58 | CC(C)c1ccc(OCCC(=O)N2CCC(C(N)=O)CC2)cc1 | 32.2%
59 | O=C(NCc1ccoc1)c1ccc(C2CCCN2CC2CCOCC2)s1 (stereo not given) | 22.7%
60 | COC(=O)c1ncccc1N1CCCC1 | -0.71%
61 | Cc1ccc(C(=O)N2CCC(c3noc(-c4cccnc4)n3)CC2)cn1 | 42.6%
62 | O=C(c1ccccn1)N1CCCN(Cc2nnc(C3CC3)o2)CC1 | -57.4%
63 | O=C(c1ccncn1)N1CCC[C@]2(C[C@H](Oc3ncccc3F)CO2)C1 | -10.3%
64 | Fc1ccc(CCC2CCCN(Cc3c[nH]cn3)C2)c(F)c1 (stereo not given) | 71.2%
65 | CC(C)(C)c1cnc(CN2CCCS(=O)(=O)CC2)o1 | -7.94%
66 | Cc1cnc(CNC(=O)[C@@]23CCO[C@@H]2CCN(C2CCCC2)C3)cn1 | 18.6%
67 | CN1Cc2[nH]nc(COCC3CC3)c2C1 | -44.9%
68 | CCc1ncnc2c1CCN(Cc1nccs1)CC2 | -2.41%
69 | Cc1nc(CN2CCN(C(C)c3nc(C4CC4)no3)CC2)no1 (stereo not given) | -21.9%
70 | Cc1cc(N2CCN(Cc3cn(C)nc3C)CC2)cc(C2CCCN2)n1 (stereo not given) | -10%
71 | Cn1ncc2c1CCCC2NCc1cccc(C(F)(F)F)c1 (stereo not given) | 89.1%
72 | CC(C)CCCC1CN(C(=O)c2cnc[nH]2)CCO1 (stereo not given) | -10.5%
73 | Cc1nccn1CCC1CCCCN1C(=O)c1ccc2[nH]nnc2c1 (stereo not given) | -5.29%
74 | c1ccc(CCCC2CN(Cc3ncc[nH]3)CCO2)cc1 (stereo not given) | 28.5%
75 | Cc1ccc(NC2CCN(C(=O)c3ccc(C(N)=O)s3)CC2)nn1 | 42%
76 | Cn1cnnc1S(=O)(=O)Cc1cc(Cl)c2c(c1)OCCO2 | 63.8%
77 | CCNC(=O)C1CCN(c2cc(-c3ccccc3)nc3ccnn23)C1 (stereo not given) | 33%
78 | O=C(NCCC1=CCCCC1)Nc1cc(C(F)(F)F)c[nH]c1=O | 7.27%
79 | CCOCCC1(CNC(=O)c2ccncc2Cl)CCC1 | 20.4%
80 | Cn1cc(-c2ncc3c(c2C(=O)O)CCN(CC2CC2)C3)cn1 | 46.6%
81 | O=C(c1cc(-n2cccn2)ccn1)N1CCOc2ccncc21 | 52.9%

Row | Compound | INHIBITION
82 | CN(c1ncc(C(N)=O)cc1Cl)C1CCC(c2ccccc2)CC1 (stereo not given) | 38.1%
83 | CC(=O)c1c(O)n(C)c2ccc(F)cc12 | 5.75%
84 | O=C(NCCCc1nc(=O)[nH][nH]1)c1ccc(Cl)cn1 | 67.5%
85 | COc1ccc(Cn2nnnc2SCC2CCCN(C)C2)cc1 (stereo not given) | 40.5%
86 | Oc1cc(CC2COCCN(CC3(O)CCOCC3)C2)ncn1 (stereo not given) | 6.26%
87 | CCS(=O)(=O)c1ccc(N2CCC(NC(=O)C3CCCCC3)CC2)cc1 | 37.7%
88 | c1nnc(Nc2cncc(C3CCCN3CC3CC3)n2)s1 (stereo not given) | 11.8%
89 | COc1ccccc1CN1CC[C@H]2C[C@H](C(=O)N3CCCC3)O[C@H]2C1 | 64.2%
90 | COC(=O)c1ccc(CCn2cnc(C#N)n2)cc1 | 13.8%
91 | Cc1cccc(CN2C[C@@H]3COC[C@]3(CNC(=O)C3CC3)C2)c1 | 35.8%
92 | CN(C)CCNc1ccc(-c2nc(-c3ccccc3F)no2)cn1 | 80.7%
93 | Cc1cnc(N2CCO[C@@H]3CC(COCc4cccnc4)C[C@H]32)nc1 (stereo not given in full) | 45.4%
94 | O=C(CC1CC1)N1CCC2(CC1)CN(c1ncccn1)CCO2 | 50%
95 | CCOC[C@]12COC[C@H]1CN(Cc1cccc(OC)c1)C2 | 56.7%
96 | COc1ccc(CNCc2ccnc(N3CCOCC3)c2)c(OC)c1 | 29.6%
97 | Cc1cc2n(n1)CC(CNCc1ccc(-n3cccn3)cc1)CN2 (stereo not given) | 6.35%
98 | COc1cc(C#N)ccc1OCC(=O)NS(=O)(=O)c1ccccc1 | 50.6%
99 | CS(=O)(=O)c1ccccc1N[C@@H]1c2ccccc2C[C@@H]1O | 67.5%
100 | COCCN1CCO[C@@H]2CN(Cc3ccc(C)o3)C[C@@H]2C1 | -0.554%
101 | CCN(CCCNC(=O)c1ccc(C)[nH]c1=O)S(C)(=O)=O | 61%
102 | COCc1nc(CNC2CCCC(C)(C)C2)no1 (stereo not given) | 25.1%
103 | CNC(=O)C1Cn2ccnc2C2(CCN(C(=O)CC3CCCC3)CC2)O1 (stereo not given) | -10.3%
104 | CC(C)[C@H](N)C(=O)N1CCSc2ccccc2C1 | -20.5%
105 | Cn1ccc2c(C(=O)N3CCCC(c4nnc[nH]4)C3)cccc21 (stereo not given) | -66.9%

Reference: ChEMBL document CHEMBL4513216, “Probing the Open Global Health Chemical Diversity Library for Multistage-Active Starting Points for Next-Generation Antimalarials” (ACS Infect Dis, 2020)
